According to PubChem BioAssay (NCATS):
Inconclusive results are not listed. Activity calls are given as the source filed them. Unless noted, calls come from the whole dose curve; as a rule, active = well fitted curve in the direction sought with a large enough effect; inconclusive = small, poorly fitted or top-dose-only effect, or another doubt; inactive = no such curve, though single readings can be large; an effect the other way counts as inactive or inconclusive.

How the values were obtained:
[1] = biological target: DNA repair nuclease/redox regulator APEX1 (Homo sapiens) (UniProt P27695); experiment: qHTS Validation Assay for Inhibitors of the Human Apurinic/apyrimidinic Endonuclease 1 (APE1) (AID 1705;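 note: TAMRA fluorescence gain over two minutes as APE1 cuts a quenched THF abasic duplex; series mostly up to about 57 µM; % is set by controls: 0 for no effect and ±100 for the full control effect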)
Sequence of DNA repair nuclease/redox regulator APEX1 (Homo sapiens) (P27695 whole entry, looked up): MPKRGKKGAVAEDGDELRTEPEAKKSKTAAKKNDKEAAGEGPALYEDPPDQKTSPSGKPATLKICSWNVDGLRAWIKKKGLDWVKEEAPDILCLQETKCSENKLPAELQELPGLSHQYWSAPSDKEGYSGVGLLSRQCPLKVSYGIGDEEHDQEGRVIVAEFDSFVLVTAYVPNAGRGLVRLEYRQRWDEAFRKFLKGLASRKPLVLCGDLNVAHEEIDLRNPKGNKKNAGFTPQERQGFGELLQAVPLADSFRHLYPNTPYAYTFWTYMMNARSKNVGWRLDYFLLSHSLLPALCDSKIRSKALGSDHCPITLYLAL
Method in brief: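 Substrate: 50 nM final fluorophore/quencher THF-abasic duplex. Enzyme preincubated with compounds 15 min, RT. Progress derived from fluorescence difference, third minus first kinetic read.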

[2] = Counterscreen for APE1 Inhibitors: Fluorescent Dye Displacement Validation Assay (AID 1707);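 note: plate controls were ThO with dsDNA and no compound for no effect and ThO without dsDNA for full effect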
Method in brief: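 Thiazole Orange (250 nM) bound to 50 nM TAMRA-labelled dsDNA with tetrahydrofuran abasic site; displacement by DNA-binding compounds lowers fluorescence. Buffer 50 mM Tris-HCl pH 7.5, 50 mM NaCl, 2 mM MgCl2, 0.01% Tween-20; endpoint read at 480/540 nm.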

[3] = biological target: Endonuclease 4 (Escherichia coli (strain K12)) (UniProt P0A6C1); experiment: Counterscreen for APE1 Inhibitors: qHTS Validation Assay for Inhibitors of Endonuclease IV (AID 1708); note: % is set by controls: 0 for no effect and ±100 for the full control effect
Method in brief: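 Enzymatic AP-site incision assay using a double-stranded THF substrate labelled with TAMRA and BHQ-2; released fluorescence signals activity. Enzyme 2 nM, substrate 50 nM, 15 min compound preincubation.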

[4] = qHTS for differential inhibitors of proliferation of Plasmodium falciparum line 3D7 (AID 1876);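 note: parasite growth measured after three days of culture; 0% = vehicle wells and -100% = reference inhibitor wells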
[5] = qHTS for differential inhibitors of proliferation of Plasmodium falciparum line Dd2 (AID 1882); conditions: Potency: Plasmodium falciparum Dd2 proliferation inhibition; note: nearly all actives have a fitted effect of over 65% in size; note: potency is the fitted concentration of half-maximal effect
Method in brief: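 SYBR Green I DNA fluorescence read-out, ex 485/em 535 nm. Signals were normalized to 0.29 uM artemisinin and DMSO wells, then corrected using vehicle-only plates flanking each stack. Parasite growth ran 72 h in erythrocytes before lysis.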

[6] = qHTS for differential inhibitors of proliferation of Plasmodium falciparum line W2 (AID 1883); conditions: Potency: Plasmodium falciparum W2 proliferation inhibition;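 note: potency is the fitted concentration of half-maximal effect; parasites grown with compound for 72 h before lysis and staining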
[7] = biological target: ATP-dependent DNA helicase Q1 (Homo sapiens) (UniProt P46063); experiment: qHTS Validation Assay for Inhibitors of RecQ-Like Dna Helicase 1 (RECQ1) (AID 2353);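 note: plate controls were DMSO vehicle for no effect and enzyme-free control for full effect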
Sequence of ATP-dependent DNA helicase Q1 (Homo sapiens) (P46063 whole entry, looked up): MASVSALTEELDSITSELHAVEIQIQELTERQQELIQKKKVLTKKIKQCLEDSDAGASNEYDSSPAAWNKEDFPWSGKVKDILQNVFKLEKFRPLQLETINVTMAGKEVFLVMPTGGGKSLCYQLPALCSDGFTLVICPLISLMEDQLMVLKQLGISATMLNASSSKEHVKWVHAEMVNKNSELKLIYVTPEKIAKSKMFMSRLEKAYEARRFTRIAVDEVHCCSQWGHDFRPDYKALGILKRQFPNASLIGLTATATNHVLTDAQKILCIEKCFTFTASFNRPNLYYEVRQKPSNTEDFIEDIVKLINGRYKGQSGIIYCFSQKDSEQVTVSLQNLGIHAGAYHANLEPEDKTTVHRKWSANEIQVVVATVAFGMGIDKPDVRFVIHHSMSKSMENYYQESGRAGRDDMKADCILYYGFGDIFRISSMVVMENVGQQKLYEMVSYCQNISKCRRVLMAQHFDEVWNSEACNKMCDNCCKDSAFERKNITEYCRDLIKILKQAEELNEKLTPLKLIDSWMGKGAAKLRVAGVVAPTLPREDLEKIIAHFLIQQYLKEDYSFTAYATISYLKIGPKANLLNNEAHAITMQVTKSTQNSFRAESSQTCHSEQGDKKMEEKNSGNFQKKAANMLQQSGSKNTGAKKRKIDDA
Method in brief: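 50 nM RECQ1T1 preincubated 15 min with compound in Tris pH 8.0 buffer with MgCl2, DTT, Tween-20 and 2.5 ug/ml poly(dI-dC); started with 200 nM TAMRA/BHQ-2 forked duplex and 2 mM ATP. Unwinding read as fluorescence (525/598 nm), two reads 2 h apart.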

[8] = biological target: RecQ-like DNA helicase BLM (Homo sapiens) (UniProt P54132); experiment: qHTS Validation Assay for Inhibitors of Bloom's syndrome helicase (BLM) (AID 2364);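 note: plate controls were DMSO vehicle for no effect and enzyme-free control for full effect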
Sequence of RecQ-like DNA helicase BLM (Homo sapiens) (P54132 whole entry, looked up): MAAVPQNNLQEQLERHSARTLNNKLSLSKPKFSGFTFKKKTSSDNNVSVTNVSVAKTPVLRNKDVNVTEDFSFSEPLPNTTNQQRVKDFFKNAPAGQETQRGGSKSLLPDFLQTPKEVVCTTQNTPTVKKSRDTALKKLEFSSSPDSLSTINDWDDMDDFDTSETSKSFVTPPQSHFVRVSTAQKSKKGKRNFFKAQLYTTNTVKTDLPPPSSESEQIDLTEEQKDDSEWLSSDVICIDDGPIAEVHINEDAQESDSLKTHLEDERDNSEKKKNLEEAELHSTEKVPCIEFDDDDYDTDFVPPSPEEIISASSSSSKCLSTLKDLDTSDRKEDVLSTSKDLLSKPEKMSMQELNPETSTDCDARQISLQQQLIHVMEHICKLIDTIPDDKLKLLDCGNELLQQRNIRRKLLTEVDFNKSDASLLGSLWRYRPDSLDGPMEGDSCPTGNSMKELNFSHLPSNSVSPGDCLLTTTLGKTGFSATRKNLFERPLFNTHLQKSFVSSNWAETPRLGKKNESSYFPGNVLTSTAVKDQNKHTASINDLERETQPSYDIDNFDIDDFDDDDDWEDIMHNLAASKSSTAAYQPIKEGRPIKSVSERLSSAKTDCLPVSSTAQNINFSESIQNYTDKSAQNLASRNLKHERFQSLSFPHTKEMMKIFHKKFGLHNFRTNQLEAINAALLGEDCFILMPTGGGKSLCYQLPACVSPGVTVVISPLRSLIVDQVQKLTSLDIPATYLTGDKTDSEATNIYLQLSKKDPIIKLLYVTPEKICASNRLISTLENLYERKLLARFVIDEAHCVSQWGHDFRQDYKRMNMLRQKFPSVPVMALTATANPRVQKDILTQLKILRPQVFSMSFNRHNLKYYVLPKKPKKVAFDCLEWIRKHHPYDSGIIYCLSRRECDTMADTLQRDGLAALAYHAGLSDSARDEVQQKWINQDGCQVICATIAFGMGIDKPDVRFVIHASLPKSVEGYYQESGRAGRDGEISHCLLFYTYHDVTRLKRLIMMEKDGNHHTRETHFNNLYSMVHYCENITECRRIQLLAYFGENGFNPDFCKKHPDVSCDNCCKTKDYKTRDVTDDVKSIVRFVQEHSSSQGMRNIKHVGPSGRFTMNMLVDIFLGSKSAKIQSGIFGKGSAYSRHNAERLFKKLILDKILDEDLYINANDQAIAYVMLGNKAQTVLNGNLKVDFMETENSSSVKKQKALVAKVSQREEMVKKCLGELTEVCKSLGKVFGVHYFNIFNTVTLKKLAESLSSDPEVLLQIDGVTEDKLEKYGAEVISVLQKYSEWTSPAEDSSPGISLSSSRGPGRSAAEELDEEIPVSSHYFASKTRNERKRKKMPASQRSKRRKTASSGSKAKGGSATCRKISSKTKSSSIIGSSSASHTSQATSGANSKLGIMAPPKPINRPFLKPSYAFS
Method in brief: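 Forked 20-bp duplex substrate (200 nM, TAMRA/BHQ-2) plus 2 mM ATP added after 15 min compound preincubation with 50 nM enzyme, pH 8.0, poly(dI-dC) 2.5 ug/ml. Strand separation followed by fluorescence (525/598 nm) over 2 h, normalized to enzyme-free and DMSO controls.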

[9] = Validation screen for inhibitors of Lassa infection (AID 463096; calls by dose curve; note: % is set by controls: 0 for no effect and ±100 for the full control effect)
[10] = Validation screen for small molecules that induce DNA re-replication in MCF 10A normal breast cells (AID 463097); note: 0% is about no effect; nearly all actives have a fitted effect of over 60% in size
Method in brief: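 Following 48 hr compound incubation (37 C, 5% CO2), MCF 10A cells receive Hoechst for 40 min at 37 C. Nuclei are then scanned (excitation 405 nm, emission 500-530 nm) for total fluorescence intensity.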

[11] = Quantitative high throughput screen for delayed death inhibitors of the malarial parasite plastid, 96 hour incubation (AID 488745); note: series mostly up to about 29 µM; % is set by controls: 0 for no effect and ±100 for the full control effect; nearly all actives have a fitted effect of over 70% in size
Method in brief: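 P. falciparum carrying an integrated firefly luciferase reporter, grown in erythrocytes (2% hematocrit, 0.1% parasitemia final) in RPMI 1640/0.5% Albumax, was exposed to compound for 96 h (two generations) at 37 C, 5% CO2. Luminescence decrease indicated growth inhibition.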

[12] = Quantitative high throughput screen for delayed death inhibitors of the malarial parasite plastid, 48 hour incubation (AID 488752); note: % is set by controls: 0 for no effect and ±100 for the full control effect; nearly all actives have a fitted effect of over 65% in size
Method in brief: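 Erythrocytes infected with P. falciparum carrying an integrated firefly luciferase reporter (2% hematocrit, 0.1% parasitemia final) were exposed to compounds in RPMI 1640/0.5% Albumax for 48 h at 37 C, 5% CO2. Growth inhibition was scored as reduced luminescence.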

[13] = biological target: Transient receptor potential cation channel subfamily V member 1 (Homo sapiens) (UniProt Q8NER1); experiment: HTS Assay for Compounds that Act as Enhancers of the Vanilloid Receptor 1 (AID 488979); note: 0% is about no effect
Sequence of Transient receptor potential cation channel subfamily V member 1 (Homo sapiens) (Q8NER1 whole entry, looked up): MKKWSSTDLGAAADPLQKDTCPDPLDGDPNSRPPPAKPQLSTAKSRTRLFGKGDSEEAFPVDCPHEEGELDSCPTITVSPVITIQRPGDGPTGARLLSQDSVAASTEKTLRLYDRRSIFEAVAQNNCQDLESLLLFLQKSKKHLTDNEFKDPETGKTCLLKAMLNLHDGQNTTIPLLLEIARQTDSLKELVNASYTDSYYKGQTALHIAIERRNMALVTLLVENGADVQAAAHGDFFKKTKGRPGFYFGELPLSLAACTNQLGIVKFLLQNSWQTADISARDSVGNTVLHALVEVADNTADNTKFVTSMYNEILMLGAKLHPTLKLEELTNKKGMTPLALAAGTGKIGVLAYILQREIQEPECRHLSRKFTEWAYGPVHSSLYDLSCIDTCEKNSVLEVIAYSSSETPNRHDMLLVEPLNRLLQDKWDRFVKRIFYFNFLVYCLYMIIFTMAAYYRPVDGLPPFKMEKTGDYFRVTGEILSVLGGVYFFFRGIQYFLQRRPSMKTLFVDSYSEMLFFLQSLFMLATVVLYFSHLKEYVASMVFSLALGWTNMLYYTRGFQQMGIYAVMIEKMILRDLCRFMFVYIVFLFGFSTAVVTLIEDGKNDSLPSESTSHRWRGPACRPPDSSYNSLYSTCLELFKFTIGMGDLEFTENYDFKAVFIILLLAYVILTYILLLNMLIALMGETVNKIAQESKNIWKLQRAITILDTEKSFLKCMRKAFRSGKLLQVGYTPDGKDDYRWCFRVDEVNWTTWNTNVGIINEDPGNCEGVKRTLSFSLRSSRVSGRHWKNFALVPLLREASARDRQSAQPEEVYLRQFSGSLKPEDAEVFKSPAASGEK
Method in brief: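 Calcium influx kinetics via Fluo-8 (480/520 nm) in TRPV1-expressing cells, 2000/well cultured overnight at 35.5C. Compound-alone read 3 min (agonist phase), followed by EC20 capsaicin challenge for 2 min (enhancer phase).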

[14] = biological target: Galactokinase (Homo sapiens) (UniProt P51570); experiment: qHTS Validation Assay for Inhibitors of Human Galactokinase (GALK) (AID 493189); note: 0% is about no effect
Sequence of Galactokinase (Homo sapiens) (P51570 whole entry, looked up): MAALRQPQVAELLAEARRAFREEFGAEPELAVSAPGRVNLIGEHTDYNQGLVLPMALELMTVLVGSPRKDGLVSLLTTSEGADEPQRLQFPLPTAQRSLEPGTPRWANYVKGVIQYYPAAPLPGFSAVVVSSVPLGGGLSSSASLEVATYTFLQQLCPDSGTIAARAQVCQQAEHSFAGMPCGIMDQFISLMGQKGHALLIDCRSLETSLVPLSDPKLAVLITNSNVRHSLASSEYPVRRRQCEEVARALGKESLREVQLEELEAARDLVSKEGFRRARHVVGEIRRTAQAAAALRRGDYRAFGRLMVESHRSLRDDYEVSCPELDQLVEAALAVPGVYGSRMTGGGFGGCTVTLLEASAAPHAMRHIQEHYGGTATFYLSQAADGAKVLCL
Method in brief: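 Enzyme activity is inferred from ATP consumption: human GALK phosphorylates galactose (100 uM) using 35 uM ATP for 1 h at room temperature, and luciferase-based Kinase-Glo Plus reports unconsumed ATP.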

[15] = NCATS anti-infectives library activity on the primary C. elegans qHTS viability assay (AID 1745855; calls by dose curve)
Method in brief: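 Viability is taken from GFP fluorescence of PE254-GFP-FLuc C. elegans imaged by laser cytometry over 7 days. Ten L1 worms per well grow at 21 °C on TOP10 E. coli capsules with titrated compound; levamisole marks toxicity.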

[16] = qHTS for differential inhibitors of proliferation of Plasmodium falciparum line 7G8 (AID 1815);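 note: potency is the fitted concentration of half-maximal effect; parasite growth measured after three days of incubation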
[17] = qHTS for differential inhibitors of proliferation of Plasmodium falciparum line GB4 (AID 1816); conditions: Potency: Plasmodium falciparum GB4 proliferation inhibition;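 note: potency is the fitted concentration of half-maximal effect; parasite growth measured after 72 h incubation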
[18] = qHTS for differential inhibitors of proliferation of Plasmodium falciparum line D10 (AID 1877);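 note: potency is the fitted concentration of half-maximal effect; parasites grown with compound for 72 h before DNA staining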
[19] = qHTS for differential inhibitors of proliferation of Plasmodium falciparum line HB3 (AID 1886); conditions: Potency: Plasmodium falciparum HB3 proliferation inhibition;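 note: potency is the fitted concentration of half-maximal effect; parasites grown with compound for 72 h before SYBR Green readout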
[20] = biological target: Ferritin light chain (Equus caballus) (UniProt P02791); experiment: qHTS Validation Assay for Identification of Novel General Anesthetics (AID 2323); note: series mostly up to about 77 µM; % is set by controls: 0 for no effect and ±100 for the full control effect
Sequence of Ferritin light chain (Equus caballus) (P02791 2-175 limits assumed): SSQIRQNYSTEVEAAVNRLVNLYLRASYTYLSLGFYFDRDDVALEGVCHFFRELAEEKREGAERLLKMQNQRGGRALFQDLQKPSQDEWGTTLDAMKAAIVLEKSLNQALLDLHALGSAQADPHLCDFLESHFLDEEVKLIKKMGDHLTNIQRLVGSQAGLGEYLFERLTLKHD
Method in brief: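 Normalized fluorescence response, scaled between free 1-AMA and 1-AMA/apoferritin complex, fitted to a four-parameter Hill equation for concentration-effect values. Binding mix: 10 uM horse-spleen apoferritin, 50% saturated 1-AMA in PBS; read 380/535 nm after 10 min.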

[21] = biological target: Thyrotropin-releasing hormone receptor (Homo sapiens) (UniProt P34981); experiment: qHTS for Small Molecule Agonists and Allosteric Enhancers of Human TRH Receptor: Validation Screen for Agonists (AID 493127;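 active = calcium activation more than 3 SD above the typical response in the agonist read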;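 note: intracellular calcium rise by fluo-8 fluorescence before TRH EC20 addition; 0% is about no effect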); conditions: TRH receptor agonist cell assay; at 2 µM; stronger effect = higher value
Sequence of Thyrotropin-releasing hormone receptor (Homo sapiens) (P34981 whole entry, looked up): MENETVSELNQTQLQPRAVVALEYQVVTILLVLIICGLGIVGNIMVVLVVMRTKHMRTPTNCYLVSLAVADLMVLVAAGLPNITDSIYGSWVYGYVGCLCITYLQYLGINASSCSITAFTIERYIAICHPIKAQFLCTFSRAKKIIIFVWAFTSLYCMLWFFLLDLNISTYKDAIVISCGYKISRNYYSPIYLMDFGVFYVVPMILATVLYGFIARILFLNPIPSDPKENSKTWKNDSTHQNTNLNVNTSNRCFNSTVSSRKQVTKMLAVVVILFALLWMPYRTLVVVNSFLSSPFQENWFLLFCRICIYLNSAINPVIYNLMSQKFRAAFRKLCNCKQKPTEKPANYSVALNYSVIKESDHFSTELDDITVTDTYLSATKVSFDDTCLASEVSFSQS
Method in brief: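 TRHR-expressing cells were plated overnight in serum-containing medium, then loaded with fluo-8 calcium dye at room temperature for 30 min–1.5 h. After a 10 s baseline, compound was pin-transferred and calcium fluorescence (ex 480/em 530) read kinetically for agonist response.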

C[C@]12CC[C@@H](O)CC1CCC1C2CC[C@]2(C)C(=O)CC[C@@H]12 (some centres undefined)
active: Potency [6] 10 µM
inactive: Potency [1] | outcome [2] | Potency [3] | Potency [4] | Potency [5] | outcome [7] | outcome [8] | Potency [9] | Potency [10] | Potency [11] | Potency [12] | outcome [13] | outcome [14]

COC(=O)C[C@@](O)(CCC(C)(C)O)C(=O)O[C@@H]1C(OC)=C[C@]23CCCN2CCc2cc4c(cc2[C@@H]13)OCO4
inactive: Potency [15]

Oc1cc2c(cc1O)[C@H]1c3ccccc3CNC1CC2 (some centres undefined)
inactive: Potency [1] | outcome [2] | Potency [3] | Potency [20] | Potency [9] | outcome [13] | activation [21] 0.812% | outcome [14]
active: Potency [16] 10 µM | Potency [17] 12.6 µM | Potency [18] 11.2 µM | Potency [5] 8.91 µM | Potency [6] 10 µM | Potency [19] 11.2 µM
